Assay outcomes from PubChem BioAssay.
Pf growth 48h – inhibits P. falciparum growth in the first generation, 48 h; P. falciparum luciferase growth in erythrocytes, 48 h; Potency, µM (doses to about 28.7 µM), for inactives: at the highest dose activity change, negative = inhibition, actives largely listed as inhibitors; 5.9% of 310,000 active; AID 504832; further: potency means the concentration at half of the fitted maximal effect; on the % scale 0 is the no-effect control and ±100 the full control effect
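First compound was added to culture medium, then infected red cells at 0.1% parasitemia and 2% hematocrit (final). After incubation at 37 C under 5% CO2, luciferase detection reagent was dispensed and light output recorded.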
Shiga inhibitor – blocks Shiga toxin action in Vero cells; Vero cells, Shiga toxin protein synthesis inhibition reporter; inhibition, % at 38.7 µM; AID 2315; 9.2% of 290,000 active; in the data active means inhibition mostly above about 28%, no sharp cut-off; inactive means mostly below about 43%; further: 0% is about no effect
Cycloheximide cs – counter-screen for Shiga toxin inhibitors: cycloheximide protein synthesis inhibition | cell reporter, cycloheximide protein synthesis inhibition counterscreen | max response, % | 12% of 300,000 active | AID 2314; in the data active means max response mostly above about 13%, no sharp cut-off; inactive means mostly below about 14%; further: read at 38.3 µM for the half of the compounds with a filed dose; 0% is about no effect
Pf growth 96h – P. falciparum growth inhibition at 96 hours; 6.9% of 320,000 active; Potency, µM (titrated, usually from 28.7 µM), without a hit: at the highest dose activity change, negative = inhibition, hits mostly inhibitors; P. falciparum luciferase reporter growth, 96 h; further: potency means the concentration at half of the fitted maximal effect; on the % scale 0 is the no-effect control and ±100 the full control effect
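Luminescence readout: decreased luciferase signal marks inhibited growth of reporter-expressing P. falciparum in infected red cells (2% hematocrit, 0.05% parasitemia final), exposed to compound two generations (96 h, 37 C, 5% CO2).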
SARS PLpro yeast – SARS-CoV PLP inhibition in yeast; S. cerevisiae expressing SARS-CoV PLpro, growth rescue; Potency, µM (series often up to 32.9 µM), inactives show top-dose activity, positive = growth rescue, most hits filed as activators; 0.19% of 330,000 active; AID 485353; calls by dose curve; further: potency means the concentration at half of the fitted maximal effect; 0% is about no effect; nearly all actives have a fitted effect of over 55% in size
NS1 function inh – blocks influenza NS1 protein function; Potency, µM (highest dose often 46.1 µM), for the others: at the top dose activity, positive = more growth; 0.4% of 270,000 active; AID 2326; calls by dose curve; further: potency means the concentration at half of the fitted maximal effect; actives are rising curves; nearly all actives have a fitted effect of over 50% in size
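Recovery from NS1-induced slow growth read by OD600 in budding yeast switched to galactose assay medium (pH 6.0, -URA) at 1:100 dilution. Compound 23 nl per well; the matching strain lacking NS1 serves as control.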
The depositor's hits bear a star. In the library only some 21% were active in any assay of this set; here they are far more common. Unless noted, the call rests on the fitted dose curve; in most records, active means well fitted inhibition curve with a large enough effect; inconclusive means small, poorly fitted or top-dose-only effect, or another doubt; inactive means no such curve, though single readings can be large or run the other way.

For NC(=O)C1CCN(C(=O)c2ccc3ccccc3c2)CC1 the results were Pf growth 48h 52.1%, Shiga inhibitor 32.7*, Cycloheximide cs 17.2*, Pf growth 96h 15.8%, SARS PLpro yeast 0.3% and NS1 function inh 0.7%.
For C=CCOc1c(CNc2cccc(C(=O)O)c2)cccc1OC the results were Shiga inhibitor 71.1*, Cycloheximide cs 37.2*, Pf growth 96h 167.6%, SARS PLpro yeast 10.9% and NS1 function inh -3.5%.
Screening Cc1ccnc(NS(=O)(=O)c2ccc(NC(=O)c3ccc(Cl)cc3[N+](=O)[O-])cc2)n1 returned Pf growth 48h -24.3%, Shiga inhibitor -6.5, Cycloheximide cs 6.5, Pf growth 96h inconclusive, SARS PLpro yeast -1.7% and NS1 function inh 0.8%.
Screening N#C/C(=C\c1ccc(OCc2ccc(C(=O)O)cc2)cc1)C(=O)N1CCOCC1 returned Pf growth 48h 211.9%, Shiga inhibitor 179.1*, Cycloheximide cs 98.5*, Pf growth 96h 214.7%, SARS PLpro yeast -5.9% and NS1 function inh 13.5%.
For CCOc1ccccc1NC(=O)COn1nnc2ccc(Cl)cc21 the results were Pf growth 48h 90.0%, Shiga inhibitor 2.4, Cycloheximide cs 15.1, Pf growth 96h -20.6%, SARS PLpro yeast -9.8% and NS1 function inh -33.7%.
Screening COc1cc(OC)c(NC(=O)c2csc(C)c2)cc1Cl returned Pf growth 48h -8.1%, Shiga inhibitor 25.6, Cycloheximide cs 2.3, Pf growth 96h 12.9%, SARS PLpro yeast 7.7% and NS1 function inh -35.2%.
For CC(C#N)Sc1ccc(S(=O)(=O)N(C)C2CCCCC2)cn1 (configuration not stated) the results were Pf growth 48h 1.1%, Pf growth 96h -9.9% and SARS PLpro yeast -3.2%.
`Cc1cc(C(=O)O)c(CCCN)s1` gave Pf growth 48h 12.5%, Shiga inhibitor 3.7, Cycloheximide cs -0.9, SARS PLpro yeast 3.9% and NS1 function inh -1.1%.
`C/C(=N\NC(=S)NC(C)C)c1ccc(Cl)s1` gave Pf growth 48h -28.7%, Shiga inhibitor 24.1, Cycloheximide cs 15.6, Pf growth 96h inconclusive, SARS PLpro yeast inconclusive and NS1 function inh -30.5%.
CCCCC[C@@H](O)c1cc2ccccc2c(=O)o1 was read as SARS PLpro yeast -4.9%.
Screening Cc1ccc(N2Cc3ccccc3C2=S)cc1 returned Pf growth 48h 493.6%, Shiga inhibitor 81.8*, Cycloheximide cs 36.9*, Pf growth 96h inconclusive and SARS PLpro yeast 0.0%.
For O=C(c1ccc(S(=O)(=O)NCc2ccco2)cc1)N1CCCC1 the results were Pf growth 48h 5.2%, Shiga inhibitor -14.4, Cycloheximide cs -0.6, Pf growth 96h -16.3% and SARS PLpro yeast 0.3%.
For O=C(N/N=C(\c1ccccc1)c1ccccn1)c1cccc([N+](=O)[O-])c1 the results were Pf growth 48h inconclusive, Shiga inhibitor -4.5, Cycloheximide cs 4.9, Pf growth 96h inconclusive and SARS PLpro yeast -19.6%.
COC(=O)c1ccc(CSc2nc3c(cnn3-c3ccc(Cl)cc3)c(=O)[nH]2)o1 was read as Pf growth 48h 0.6%, Shiga inhibitor 22.7, Cycloheximide cs -1.1, Pf growth 96h 6.57µM*, SARS PLpro yeast -4.0% and NS1 function inh 1.8%.
`CCN(C(=O)CN1C(=O)S/C(=C\C=C\c2ccccc2)C1=O)C1CCS(=O)(=O)C1` (configuration not stated) gave Pf growth 48h 7.38µM*, Shiga inhibitor -4.7, Cycloheximide cs -1.9, Pf growth 96h 4.15µM*, SARS PLpro yeast -3.0% and NS1 function inh 6.4%.
Screening Cc1cccc(Cc2nnc(CCC(=O)N(C)CCc3ccccc3)o2)c1 returned Pf growth 48h -28.0%, Shiga inhibitor 61.5*, Cycloheximide cs 47.8*, Pf growth 96h 11.7µM*, SARS PLpro yeast -2.2% and NS1 function inh -15.6%.
CC1=NN(C(N)=S)C(=O)C1N=Nc1ccccc1C(=O)O (configuration not stated) was read as Pf growth 48h 0.0%, Cycloheximide cs -2.6, Pf growth 96h -10.2%, SARS PLpro yeast 8.0% and NS1 function inh inconclusive.
Screening O=C(Nc1ccc(Cl)cc1)Nc1ccc2c(c1)OCO2 returned Pf growth 48h 119.5%, Shiga inhibitor 79.8*, Cycloheximide cs 76.4*, Pf growth 96h -7.3%, SARS PLpro yeast -1.9% and NS1 function inh -2.4%.
Screening Cn1nc(C(F)(F)F)c(-c2cccc(C(F)(F)F)c2)c1NC(=O)CSCC(=O)O returned Pf growth 48h inconclusive, Shiga inhibitor 39.2, Cycloheximide cs 0.8, Pf growth 96h inconclusive, SARS PLpro yeast -1.6% and NS1 function inh 5.6%.
O=C(c1ccccc1)c1ncc[nH]1 was read as Pf growth 48h 53.9%, Shiga inhibitor 36.0, Cycloheximide cs 18.7*, Pf growth 96h 91.7%, SARS PLpro yeast -3.2% and NS1 function inh 6.8%.
For CN(C)C(=O)c1cc(C(=O)c2ccc(C(F)(F)F)cc2F)c[nH]1 the results were Pf growth 48h inactive, Shiga inhibitor 92.1*, Cycloheximide cs 42.3*, Pf growth 96h 186.9% and SARS PLpro yeast -1.2%.
`COc1ccccc1C1=NN(C(=S)Nc2ccccc2)C(c2ccco2)C1` (configuration not stated) gave Pf growth 48h 48.5%, Shiga inhibitor 51.3*, Cycloheximide cs 28.0*, Pf growth 96h 130.5%, SARS PLpro yeast -1.5% and NS1 function inh inconclusive.
For Cc1c(C)c2ccc(OC(C)C(=O)N3CC[C@@]4(O)CCCC[C@H]4C3)c(C)c2oc1=O (some centres not stated) the results were Pf growth 48h inconclusive, Shiga inhibitor 0.6, Cycloheximide cs 3.3, Pf growth 96h inconclusive, SARS PLpro yeast 7.7% and NS1 function inh -12.7%.
Screening Cc1ccc(-c2nn(CCC(=O)NN3CCOCC3)c(=O)c3ccccc23)cc1 returned Pf growth 48h -47.1%, Shiga inhibitor -4.8, Cycloheximide cs 1.6, Pf growth 96h -102.3%, SARS PLpro yeast 2.1% and NS1 function inh 0.9%.
COc1ccc(C(c2c(C)n(C)n(-c3ccccc3)c2=O)c2c(C)n(C)n(-c3ccccc3)c2=O)c(OC)c1OC was read as Pf growth 48h inconclusive, Shiga inhibitor -4.9, Cycloheximide cs -2.6, Pf growth 96h 10.4µM*, SARS PLpro yeast 0.4% and NS1 function inh 8.2%.
`COc1ccc(/C=C2/SC(=S)N(CCCC(=O)Nc3ccc(O)cc3)C2=O)cc1` gave Pf growth 48h inconclusive, Shiga inhibitor 94.5*, Cycloheximide cs 51.5*, Pf growth 96h inconclusive, SARS PLpro yeast -0.1% and NS1 function inh 3.7%.
CCCCN1CC(=O)N2[C@H]3c4cc(OC)ccc4OC[C@@H]3[C@H](C(=O)OCC)[C@]2(C)C1=O was read as Pf growth 48h -20.8%, Pf growth 96h inconclusive and SARS PLpro yeast 3.9%.
For COc1ccc(CCNC(=O)CCCn2c(=O)c3cccn3c3cccnc32)c(OC)c1OC the results were Pf growth 48h inconclusive, Shiga inhibitor -2.4, Cycloheximide cs 2.7, Pf growth 96h 13.1µM*, SARS PLpro yeast 4.5% and NS1 function inh -2.0%.
